We go through eight compounds from PubChem BioAssay (NCI).

This is part of a sample that, as a whole, favours compounds with a hit. Of some 83,000 tested, about 20% had one in any assay.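 Each cell line was grown in a 96-well plate and treated with one concentration of compound for 48 hours. Values below 10 were considered active.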 Unmarked numbers belong to inactive results. Active and inactive are the calls of the source.

Test systems include HCT-15 colon; HT29 colon; SNB-19 CNS; U251 CNS; PC-3 prostate; SK-MEL-5 melanoma; UACC-62 melanoma; LOX IMVI melanoma; SK-MEL-28 melanoma; SK-MEL-2 melanoma; EKVX NSCLC; SN12C renal; UO-31 renal; TK-10 renal; ACHN renal; A498 renal; CCRF-CEM leukemia; MOLT-4 leukemia; CAKI-1 renal.
Common to all, as to assay: NCI-60 one-dose screen, 48 h (100 = growth as untreated, 0 = no growth, -100 = all killed)
Settings in all cases: 10 µM unless noted

Consider `Cc1c(C(=N)C(C#N)C#N)c(=N)oc2c1ccc1ccccc12`, for which the growth in the assay with HCT-15 colon is 74.2%; with HT29 colon, 93.3%; in the assay with SNB-19 CNS it was 103%; with U251 CNS, 87.4%; in the assay with PC-3 prostate, 97.8%; in the assay on SK-MEL-5 melanoma, 83.7%. Also, the growth is 78.3% in the assay on UACC-62 melanoma; 92.8% in the assay on LOX IMVI melanoma; 124% in the assay on SK-MEL-28 melanoma; 26.6% with SK-MEL-2 melanoma; 26.9% with EKVX NSCLC; 88.7% with SN12C renal. Also, the growth in the assay with UO-31 renal is 85.5%; in the assay with TK-10 renal, 121%; with ACHN renal, 86.4%; in the assay on A498 renal, 85.2%; in the assay with CCRF-CEM leukemia, 66.1%; with MOLT-4 leukemia, 64.3%.

On to `O=C(N/N=C/C=C\c1ccccc1)C(=O)N/N=C/C=C/c1ccccc1`, for which the growth in the assay on HCT-15 colon was 108%; in the assay with HT29 colon, 110%; with SNB-19 CNS, 120%; with U251 CNS it was 107%; in the assay with PC-3 prostate it was 109%; in the assay on SK-MEL-5 melanoma, 110%. Further, the growth is 114% with UACC-62 melanoma; 94% with LOX IMVI melanoma; 115% with SK-MEL-28 melanoma; 109% in the assay with SK-MEL-2 melanoma; 111% in the assay on EKVX NSCLC; 92.6% in the assay with SN12C renal. The growth is 91.3% with UO-31 renal; 104% with TK-10 renal; 125% in the assay on ACHN renal; 127% in the assay with A498 renal; 109% in the assay with MOLT-4 leukemia.

With `CCC(=O)OC1=CN2C(=NC(c3ccc(N)cc3)=CC2c2cc(OC)c(OC)c(OC)c2)S1` (configuration not stated), the growth in the assay with HCT-15 colon was 27.6%; with HT29 colon it was 3.44% (active); in the assay with SNB-19 CNS it was 83.8%; with U251 CNS it was 46.3%; in the assay with PC-3 prostate, 49%; in the assay on SK-MEL-5 melanoma, 66.9%. Further, the growth with UACC-62 melanoma was 78%; in the assay with LOX IMVI melanoma it was 45.3%; with SK-MEL-28 melanoma it was 50.8%; in the assay with SK-MEL-2 melanoma it was 64%; in the assay with SN12C renal, 53.5%; in the assay with UO-31 renal, 58.7%. Besides, the growth in the assay with TK-10 renal is 79.2%; with ACHN renal, 60.5%; in the assay on CAKI-1 renal, 75.1%; with A498 renal, 81.9%; in the assay on CCRF-CEM leukemia it was 8.95% (active); in the assay on MOLT-4 leukemia it was 39.8%.

On to `C=CCSc1n[nH]c(-c2cccs2)n1`, for which the growth in the assay on HCT-15 colon is 103%; in the assay with HT29 colon, 102%; with SNB-19 CNS, 103%; in the assay on U251 CNS, 99.3%; in the assay on PC-3 prostate, 108%; with SK-MEL-5 melanoma, 104%. For the same compound, the growth with UACC-62 melanoma is 101%; in the assay with LOX IMVI melanoma, 99.8%; in the assay on SK-MEL-28 melanoma, 129%; in the assay with SK-MEL-2 melanoma, 3.39% (active); in the assay with EKVX NSCLC, 108%; in the assay on SN12C renal it was 97.2%. The growth with UO-31 renal is 118%; in the assay with TK-10 renal, 121%; with ACHN renal, 105%; with A498 renal it was 101%; in the assay with CCRF-CEM leukemia it was 94.6%; in the assay with MOLT-4 leukemia, 99.5%.

`O=S(=O)(NCCNc1nccc(-c2c(-c3ccc(O)cc3)nc3sccn23)n1)c1cccc2ccccc12`: the growth in the assay with HCT-15 colon was 100%; with HT29 colon, 102%; in the assay on SNB-19 CNS, 99.7%; in the assay on U251 CNS it was 95.3%; in the assay on PC-3 prostate, 97.5%; in the assay on SK-MEL-5 melanoma, 102%. Besides, the growth in the assay on UACC-62 melanoma is 106%; with LOX IMVI melanoma, 101%; with SK-MEL-28 melanoma it was 111%; with SK-MEL-2 melanoma it was 124%; in the assay with SN12C renal it was 97.7%; in the assay on UO-31 renal, 85.1%. Besides, the growth with TK-10 renal was 98.2%; with ACHN renal it was 107%; in the assay on CAKI-1 renal it was 99.7%; in the assay on A498 renal, 104%; with CCRF-CEM leukemia, 97.8%; in the assay with MOLT-4 leukemia, 87.6%.

Take `COc1ccc(-c2nc3sc(-c4cc(OC)c(OC)c(OC)c4)nn3c2/C=C2/C(=O)Nc3ccc(F)cc32)cc1`: the growth in the assay with HCT-15 colon is -3.94% (active); in the assay with HT29 colon, -49.9% (active); with SNB-19 CNS, 11%; with U251 CNS, -87.4% (active); with PC-3 prostate it was -25% (active); in the assay on SK-MEL-5 melanoma, -39.2% (active). In addition, the growth in the assay on UACC-62 melanoma is -26.1% (active); in the assay with LOX IMVI melanoma it was 17.8%; with SK-MEL-28 melanoma, -72.8% (active); in the assay with SK-MEL-2 melanoma, -10.8% (active); with SN12C renal, -29.2% (active); in the assay with UO-31 renal it was -33.4% (active). The growth with TK-10 renal was -52.2% (active); with ACHN renal it was -15.7% (active); in the assay with CAKI-1 renal, 4.52% (active); with A498 renal it was 96.7%; in the assay with CCRF-CEM leukemia, 20.6%.

Consider `O=S(=O)(NCCCNc1nccc(-n2ccc3cccnc32)n1)c1ccc(Br)cc1`, for which the growth in the assay on HCT-15 colon is 102%; with HT29 colon it was 107%; in the assay on SNB-19 CNS it was 102%; with U251 CNS, 106%; in the assay on PC-3 prostate, 96.5%; in the assay with SK-MEL-5 melanoma, 101%. For the same compound, the growth was 99.5% in the assay with UACC-62 melanoma; 96.3% with LOX IMVI melanoma; 108% in the assay on SK-MEL-28 melanoma; 108% in the assay with SK-MEL-2 melanoma; 93% in the assay on EKVX NSCLC; 102% in the assay with SN12C renal. Besides, the growth with UO-31 renal is 107%; in the assay with TK-10 renal, 121%; in the assay with ACHN renal it was 108%; in the assay on A498 renal it was 102%; in the assay with CCRF-CEM leukemia it was 102%; in the assay with MOLT-4 leukemia, 100%.

Turning to `COc1cc(-c2nn(-c3cccc(NC(=O)c4ccc(N5CCOCC5)c(C(F)(F)F)c4)c3)cc2-c2ccncc2)ccc1Cl`, the growth with HCT-15 colon was 16.7%; in the assay with HT29 colon, -13.3% (active); in the assay with SNB-19 CNS, 45.1%; in the assay on U251 CNS, 2.49% (active); in the assay with PC-3 prostate it was 8.17% (active); with SK-MEL-5 melanoma, 3.41% (active). Also, the growth was 8.35% (active) in the assay on UACC-62 melanoma; 13.7% in the assay with LOX IMVI melanoma; 28.4% in the assay with SK-MEL-28 melanoma; -8.84% (active) with SK-MEL-2 melanoma; 31% with SN12C renal; 24.6% with UO-31 renal. The growth in the assay with TK-10 renal was 17.8%; in the assay on ACHN renal it was 21.3%; with CAKI-1 renal, 39.9%; with A498 renal it was -29.7% (active); with CCRF-CEM leukemia it was 0.907% (active); with MOLT-4 leukemia, 4.07% (active).
